High-throughput results from PubChem.
Pol eta inh = inhibitors of human DNA polymerase eta | Q9Y253 | recombinant Pol eta, fluorescent DNA replication assay | 1.2% of 390,000 active | AID 588591 | Potency, µM (series often up to 114 µM), for the others: at the top dose activity change, negative = inhibition, actives largely listed as inhibitors; note: potency is the fitted concentration of half-maximal effect; % is set by controls: 0 for no effect and ±100 for the full control effect
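Pol eta at 10 nM preincubated with compounds 15 min at room temperature; reaction started with fluorescent substrate (50 nM final) and read kinetically at 0 and 10 min.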
PI5P4K alpha inh = blocks human PI5P4K alpha kinase activity; P48426; AID 652105; PI5P4Kalpha enzyme, ADP-Glo luminescence, 60 min; hits give low values; 1.2% of 330,000 active; max response, %; active = max response of -50% or lower; inconclusive = between -30% and -50%; inactive = -30% or higher; note: value at the top dose of about 77 µM; % is set by controls: 0 for no effect and ±100 for the full control effect
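Enzyme plus substrate dispensed, test compounds pinned in, then ATP (5 microM final) added. After 60 min at RT, ADP-Glo reagent 1 for 45 min and reagent 2 for 30 min preceded luminescence imaging.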
Pol kappa inh = inhibitors of human DNA polymerase kappa | Q9UBT6 | purified Pol kappa, fluorescent DNA synthesis assay, 10 min | Potency, µM (doses to about 107 µM), for the others: at the highest dose activity, negative = inhibition, actives largely listed as inhibitors | 0.53% of 400,000 active | AID 588579; note: potency is the fitted concentration of half-maximal effect; % is set by controls: 0 for no effect and ±100 for the full control effect
Target sequence (Q9UBT6 whole entry, looked up): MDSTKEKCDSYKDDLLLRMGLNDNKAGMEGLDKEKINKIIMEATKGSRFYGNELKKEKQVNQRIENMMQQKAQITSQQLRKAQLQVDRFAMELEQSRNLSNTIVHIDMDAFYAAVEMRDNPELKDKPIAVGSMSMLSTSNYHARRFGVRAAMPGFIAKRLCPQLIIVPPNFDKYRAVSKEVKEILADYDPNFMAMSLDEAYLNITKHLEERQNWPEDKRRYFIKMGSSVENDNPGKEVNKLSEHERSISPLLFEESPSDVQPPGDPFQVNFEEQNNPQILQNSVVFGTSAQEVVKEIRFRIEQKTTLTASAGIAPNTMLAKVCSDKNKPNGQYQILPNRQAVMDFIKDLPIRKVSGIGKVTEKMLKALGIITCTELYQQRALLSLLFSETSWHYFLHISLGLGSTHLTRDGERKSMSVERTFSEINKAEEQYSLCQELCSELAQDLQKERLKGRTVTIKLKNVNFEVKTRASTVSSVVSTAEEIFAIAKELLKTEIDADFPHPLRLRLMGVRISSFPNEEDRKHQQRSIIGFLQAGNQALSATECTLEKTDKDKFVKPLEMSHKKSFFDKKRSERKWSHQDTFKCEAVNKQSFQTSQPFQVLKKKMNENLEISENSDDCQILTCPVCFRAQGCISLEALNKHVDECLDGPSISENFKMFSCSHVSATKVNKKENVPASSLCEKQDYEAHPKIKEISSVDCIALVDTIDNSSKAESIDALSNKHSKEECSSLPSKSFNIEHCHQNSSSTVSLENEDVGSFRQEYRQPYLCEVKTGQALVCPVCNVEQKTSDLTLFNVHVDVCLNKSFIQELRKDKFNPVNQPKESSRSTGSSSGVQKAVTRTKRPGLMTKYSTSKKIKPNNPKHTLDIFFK
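Here, compound and 10 nM enzyme are combined for 15 min at room temperature; adding 50 nM substrate (final) starts DNA synthesis, tracked by fluorescence at 0 and 10 min against buffer-only wells.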
Pol iota inh = DNA polymerase iota (human) inhibition | Q9UNA4 | Pol iota fluorescent replication assay, 10 min | Potency, µM (titrated, usually from 115 µM), inactives show at the highest dose activity, negative = inhibition, usual class: inhibitors | 1% of 390,000 active | AID 588590; note: potency is the fitted concentration of half-maximal effect
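Fluorescent replication assay read twice, at 0 min and 10 min after adding 50 nM (final) substrate. Enzyme (10 nM) and compounds were first incubated 15 min at room temperature; enzyme-free buffer wells were negative controls.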
WRN inhibitor = inhibitors of human WRN helicase; Potency, µM (series often up to 114 µM), without a hit: at the top dose activity change, negative = inhibition, actives largely listed as inhibitors; AID 651768; 0.46% of 360,000 active; WRN helicase unwinding, fluorescent forked duplex, kinetic; Q14191; note: potency is the fitted concentration of half-maximal effect; % is set by controls: 0 for no effect and ±100 for the full control effect; nearly all actives have a fitted effect of over 55% in size
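WRN at 20 nM final was preincubated with compound for 15 min at room temperature; reaction started with 100 nM forked duplex oligonucleotide carrying fluorophore and quencher plus 2 mM ATP (final). Unwinding followed kinetically by red fluorescence (ex 525/em 598 nm).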
Pol beta inh = DNA polymerase beta (human) inhibition; P06746; Pol beta primer extension/strand displacement, fluorescence kinetic; Potency, µM (doses to about 114 µM), without a hit: at the top dose activity change, negative = inhibition, usual class: inhibitors; 1.3% of 340,000 active; AID 485314; note: potency is the fitted concentration of half-maximal effect; % is set by controls: 0 for no effect and ±100 for the full control effect
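Enzyme-only controls used 10 nM Pol beta; buffer lacking enzyme served as negative control. Compound preincubated 15 min, then 50 nM substrate added; 0 and 10 min reads at room temperature.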
* hit, by the source's call; ? = inconclusive; . = no result shown; [ ] = dose if it differs, or a comment. An excerpt weighted towards active compounds, which were near 2.8% of everything screened. Unless noted, calls come from the whole dose curve; as a rule, active = well fitted curve in the direction sought with a large enough effect; inconclusive = small, poorly fitted or top-dose-only effect, or another doubt; inactive = no such curve, though single readings can be large; an effect the other way counts as inactive or inconclusive.

SMILES | Pol eta inh | PI5P4K alpha inh | Pol kappa inh | Pol iota inh | WRN inhibitor | Pol beta inh
CC1=NOC(=O)/C1=C\c1ccc(-c2cc(Cl)ccc2Cl)o1 | -21% | -23 | -18% | -11% | ? | -2%
O=C(NC(Nc1nc2ccccc2s1)(C(F)(F)F)C(F)(F)F)c1ccccc1 | 7% | 10 | -11% | 12% | -4% | ?
Cc1cc(C(=O)COC(=O)c2ccncc2)c(C)n1Cc1ccco1 | 6% | 1 | -30% | ? | -7% | 0%
O=[N+]([O-])c1cc2oc3c(c2c(C=NCc2ccccc2)c1O)CCCC3 | ? | -50* | -26% | 73% | -10%[11.6 µM] | -8%
OCc1ccccc1SSc1ccccc1CO | -4% | -19 | -6% | ? | 14µM* | .
Cc1ccc(NC(=O)CSc2nc(-c3ccco3)nc3cc(=O)[nH]n23)cc1 | -8% | . | -26% | ? | . | 50µM*
COc1ccc(C(=O)N/N=C/c2ccc(OC)c(CN3CCCc4ccccc43)c2)cc1 | -3% | -6 | -20% | 44% | 4% | 20µM*
Cc1cccc(C)c1NC(=O)C1C2C=CC(C2)C1C(=O)O (centres undefined) | -22% | -3 | -8% | 130% | -12% | 7%
Cc1ccc(C)c(NC(=O)CSc2ncc(S(=O)(=O)c3ccc(C)c(Cl)c3)c(=O)[nH]2)c1 | -7% | . | -1%[60.1 µM] | -4% | . | -12%
CC1=NN(c2ccc(C)cc2C)C(=O)C1C(c1ccccc1O)C1C(=O)N(c2ccc(C)cc2C)N=C1C (centres undefined) | -9% | -10 | -11% | 0.89µM* | -11%[57.1 µM] | 39%
COc1ccc2c3c(cccc13)C(=O)N(O)C2=O | -8% | -3 | -18% | 1% | -14% | 35µM*
CCOCCCNC(=O)/C(C#N)=C/c1cc(OC)c(O)c([N+](=O)[O-])c1 | -1% | -64* | -9% | 61% | -11% | -1%
Cc1cccc(NC(=O)C(=O)NCC(c2cccnc2)N2CCc3ccccc32)c1C (centres undefined) | 7% | . | -9% | -3% | . | 6%
O=C(COc1ccccc1)Nc1ccccc1F | -7% | -7 | 4% | 20% | -26% | -3%
CCOc1ccc(CNC(=O)C2CCN(c3nnc(C)c4c(C)n(-c5ccc(C)cc5)nc34)CC2)cc1 | ? | -4 | -37% | ? | -32%[11.6 µM] | 7.9µM*
CCOc1ccccc1NC(=O)Cn1c(=O)n(CCCC(=O)NCCOC)c(=O)c2cc(OC)c(OC)cc21 | -4% | . | ? | 89µM* | . | 37%
CC(C)(C)C1CCc2c(sc(NC(=O)C3CC=CCC3C(=O)O)c2C#N)C1 (centres undefined) | ? | 2 | -15% | 6% | -29%[57.1 µM] | 71µM*
Nc1ccc2c(c1)C/C(=C/c1ccco1)C2=O | ? | -74* | -20% | ? | -34% | 5.6µM*
CCCC(=O)OCC1CN(Cc2ccco2)S(=O)(=O)c2c(F)cccc2O1 (centres undefined) | -1% | -10 | -29% | 71µM* | -4%[11.6 µM] | .
Cc1[nH][nH]c(=O)c1C(c1cc([N+](=O)[O-])ccc1O)c1c(C)[nH][nH]c1=O | -3% | -8 | -2% | ? | -19% | 5%
CCCCc1ccc(C(=O)N/C(=C\c2ccc(C)cc2)C(=O)NC2CCCCC2)cc1 | . | . | -20% | -1% | . | -2%
COc1cccc(C(C(=O)NCc2ccccc2)N2CCN(C(=O)C3CCCO3)CC2)c1OC (centres undefined) | . | -2 | . | . | 4% | .
O=NN(CCF)C(=O)NC1CCS(=O)(=O)CC1 | . | 5 | . | . | -2% | .
COc1ccc(NC(=O)C(c2ccccc2F)n2c(=O)c(-c3ccco3)nc3ccccc32)cc1 (centres undefined) | . | -15 | . | . | -7% | .
Cc1ccnc2ccc3ccccc3c12 | . | . | -29% | ? | . | .
SMILES | Pol eta inh | PI5P4K alpha inh | Pol kappa inh | Pol iota inh | WRN inhibitor | Pol beta inh
COc1ccc(OC)c(-c2csc(NC(=O)Cc3ccc(F)cc3)n2)c1 | -20% | 21 | -22% | -1% | -9% | 0%
CN(C)c1ccc(/C=C/C(=O)c2cccc(Br)c2)cc1 | -18% | . | ? | 79µM* | ? | ?
O=C(N/N=C/c1ccc([N+](=O)[O-])o1)c1cc(-c2ccc(-c3ccccc3)cc2)nc2ccccc12 | -31% | ? | -31% | ? | -7%[57.1 µM] | 20µM*
Clc1ccc(N=c2ssnc2Cl)nc1 | 6% | -23 | -9% | 17% | 51% | -1%
Cc1cc(=O)oc2cc(OCC(=O)N3CCCc4ccccc43)ccc12 | -7% | -2 | 4% | 11% | -6% | -2%
COc1cc(NC(=O)CN2C(=O)c3ccccc3C2=O)c(C(=O)O)cc1OC | -7% | -7 | ? | 89µM* | -8%[57.1 µM] | 24%
Cc1ccc(C2(C)NC(=O)N(CC(=O)Nc3nc(-c4ccccn4)cs3)C2=O)cc1 (centres undefined) | -5% | -59* | -18% | ? | ? | .
CCOC(=O)C1C(c2ccc3c(c2)OCO3)NC(=O)NC1(O)C(F)(F)F (centres undefined) | -10% | -53* | -5% | ? | -6% | -14%
CCC1S/C(=N/C(=O)NC2CCCCC2)NC1=O (centres undefined) | -4% | -1 | 1% | ? | 4% | 15%
CC(=O)c1ccc(NC(=O)CC2Oc3ccc(C)cc3NC2=O)cc1 (centres undefined) | 6% | . | ? | -13% | . | 10%
CC(=O)Nc1ccc(Sc2ccc([N+](=O)[O-])o2)cc1 | 32µM* | -3 | -23% | ? | -11% | .
COc1ccc(/C=N/Nc2nnc(C)n2N)cc1OC | -17% | 0 | -21% | 11µM* | -6%[11.6 µM] | -27%
Cc1ccc(N2CCN(S(=O)(=O)c3ccc4oc(=O)c5ncn(C)c5c4c3)CC2)c(C)c1 | -23% | . | 8% | 15% | . | 16%
CC(=O)Nc1ccc(NC(=O)CSc2ncnc3sc(C)c(C)c23)cc1 | -3% | -10 | -1% | 98% | 0% | -3%
CCN(CC)c1ccc(/C=C/C(=O)c2ccc(Br)cc2)cc1 | ? | -5 | -14% | ? | 22µM* | ?
CC(C)Cn1c(=S)[nH]c2cc(C(=O)O)ccc2c1=O | -12% | -59* | -6% | -4% | 1% | -6%
Cc1ccc(-n2nc3c(N4CCC(C(=O)NCc5ccccc5C)CC4)nnc(C)c3c2C)cc1 | 50µM* | 5 | 2% | ? | -15%[11.6 µM] | 89µM*
Cc1ccc(C(=O)NCc2ccc3c(c2)CCN3C(=O)c2ccc(C)cc2)cc1 | 8% | . | -5%[60.1 µM] | 10% | . | 8%
O=C(CCNC(=O)c1ccc([N+](=O)[O-])cc1)NCCc1ccccc1 | -14% | -4 | 2% | 31% | 11% | -3%
